The record followed here is PubChem BioAssay (NCI).

The panel holds about 83,000 compounds, 20% with a hit somewhere; the sample as a whole holds those more often.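 Single-dose data. Exposure time 48 hours. Values below 10 considered active.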 The source made the active and inactive calls.

For this assay, the system named is HL-60(TB) leukemia. Description: NCI-60 one-dose screen, 48 h (100 = growth as untreated, 0 = no growth, -100 = all killed). The note with it: 10 µM unless noted.

In the case of `Nc1ncnc2c1c(-c1ccc(Oc3ccccc3)cc1)nn2CC1SSCC1O` (stereo unspecified), the growth was -25.9% (active).

With `O=C1Nc2ccccc2/C1=N/N=C/c1c[nH]c2ccccc12`, the growth was 86.2% (inactive).

`Cc1ccc(-c2nc(-c3cn(C)c4ncccc34)cs2)cc1`: the growth is 16.2% [100 µM] (inactive).

In the case of `COc1ccc(/C=C2\COc3ccc(O)c(O)c3C2=O)cc1OC`, the growth is -28.7% (active).

Consider `CN(C)c1ccc(/C=C/c2sc3ccc4ccccc4c3[n+]2C)cc1`, for which the growth is -41.8% (active).

For the compound `C[C@@H]1CC[C@@H]2[C@@H]1[C@H](OC(=O)/C=C/c1ccccc1)[C@]1(c3ccccc3)C[C@@H](OC(=O)CO)[C@@]2(C)O1`, the growth was 105% (inactive).

For `CC(C)(C)c1cc(O)c(O)c(C(C)(C)C)c1`, the growth was 4.04% (active).

Consider `O=[N+]([O-])c1ccccc1NC1c2ccccc2Oc2ccccc21`, for which the growth was -14.4% (active).

`CCCCn1c(=O)[nH]c2c(c1=O)C(c1ccc(Cl)cc1)c1c([nH]c(=O)n(CCCC)c1=O)N2`: the growth was 99.2% (inactive).

Take `Cc1cccc(NC(=O)c2sc3nc4c(cc3c2N)CCCC4)c1C`: the growth is 9.11% (active).

`COC(=O)CCc1n(Cc2ccc3ccccc3c2)c2ccccc2[n+]1Cc1ccc2ccccc2c1`: the growth was -49.1% (active).

Consider `CCCCCCC(C)N(CC(C)(C)O)C(=O)c1ccc([N+](=O)[O-])cc1` (stereo unspecified), for which the growth was 95.7% (inactive).

On to `O=c1c2cc(F)ccc2sc2c(NCCN3CCCC3)nc3ccccc3c12`, for which the growth is 91.9% (inactive).

In the case of `O=[N+]([O-])c1ccc(-c2nc(N(CCO)CCO)c3ccccc3n2)o1`, the growth is -11.1% (active).

`O=C(N/N=C\c1ccc(-c2ccc(Br)cc2)o1)c1cc2oc(-c3cccc(C(F)(F)F)c3)cc2[nH]1`: the growth is 146% (inactive).

`COc1ccc(C(=O)c2nccc3cc(OC)c(OC)cc23)cc1OC`: the growth was 102% (inactive).

Turning to `C=CCN1C(=O)/C(=C\c2ccc3c(c2)CCC3)SC1=S`, the growth is 79% (inactive).

Consider `CCOC(=O)CC(=O)OC`, for which the growth is 97% (inactive).

For `COc1cc(Nc2nc3ccccc3cc2C(=O)Nc2ccc(F)c(F)c2)cc(OC)c1OC`, the growth is 19.8% (inactive).

Turning to `O=C(c1ccc2ncc(-c3nc(NC4CC4)ncc3F)n2c1)N1CCOCC1`, the growth is -30.3% (active).

Regarding `Cc1cc(=O)oc2cc(OC(=O)CN3CCN(C)CC3)ccc12`, the growth is 122% (inactive).

As to `C=C1C(=O)O[C@H]2[C@H]1CC/C(COC(=O)/C=C\C(=O)O)=C\CC[C@@]1(C)O[C@@H]21`, the growth is 105% (inactive).

For the compound `O=C1CCn2c1c(O)c1ccccc1c2=O`, the growth is 110% (inactive).

Regarding `CCCCCCCCCCCCOC(=N)N(C)C`, the growth is 91.9% (inactive).

Take `Cc1ccncc1C(N)=O`: the growth is -80.7% (active).

As for `Cc1cccc[n+]1C1c2ccccc2-c2ccccc21`, the growth is 92% (inactive).

As for `CCOC(=O)C(Cc1ccccc1)n1c(O)c(C=Nc2ccc(C(=O)OCCN(CC)CC)cc2)sc1=O` (stereo unspecified), the growth was 97.8% (inactive).

Regarding `COc1ccc2cc(C(=O)N3CCC([C@@H](C)C(=O)NCc4ccc5c(c4)OCO5)CC3)[nH]c2c1`, the growth was 91% [50 µM] (inactive).

As to `Cc1ccc(NC(=O)c2[nH]c(SCCN(C)C)nc2-c2ccc(F)cc2)cc1Nc1ccc2ncn(C)c(=O)c2c1`, the growth is 19.3% (inactive).

Take `Cc1ccc(O)c(NC(=O)c2ccc(CNc3ccnc(C(F)(F)F)c3)cc2)c1`: the growth was 9.24% (active).

As to `COc1ccc(OC)c(-c2c(C#N)c(-c3ccc(Cl)cc3)nc3c2c(-c2ccccc2)nn3-c2ccccc2)c1`, the growth is 99% (inactive).

On to `COc1ccc(/C=C(/c2ccccc2)[N+](=O)[O-])cc1`, for which the growth was -28.6% (active).

`COc1cccc(-c2cc(-c3cccc(Cl)c3)c(C#N)c(=O)[nH]2)c1`: the growth is 36.2% (inactive).

As to `CN(C)c1ccc(/C=C\c2ccnc3ccccc23)cc1`, the growth is 26.1% (inactive).

`NC(=S)N/N=C\c1nccc2c(N)cccc12`: the growth is -10.4% (active).

Regarding `COc1ccc(Cl)c(Nc2nc3ccccc3nc2NS(=O)(=O)c2cccc(NC(=O)C(C)(C)N)c2)c1`, the growth is 32.6% (inactive).

Consider `CCn1c(O)c(/C=N/NC(=O)C(C)c2ccc(CC(C)C)cc2)sc1=S` (stereo unspecified), for which the growth is -32.5% (active).

For `C=NNc1ccccc1`, the growth was 117% (inactive).

As for `c1csc(-c2cnc3nonc3n2)c1`, the growth is 1.96% (active).

In the case of `Nc1[nH]n2cc(-c3ccc(F)cc3)nc2c1N=Nc1ccc(S(N)(=O)=O)cc1`, the growth was 94.7% (inactive).

`Cc1cc(SC#N)cc(C(C)(C)C)c1O`: the growth is 74.3% (inactive).

On to `Cn1nc(C(F)(F)F)cc1-c1cc(Cl)c(OCc2ccc(Cl)cc2)c(-c2ccc(Cl)c(C(F)(F)F)c2)c1O`, for which the growth was -24.3% (active).

As to `O=C1NC(Cc2c[nH]c3ccccc23)C(=O)N1Cc1ccc(Cl)cc1` (stereo unspecified), the growth was 74% (inactive).

Regarding `CCOc1ccccc1/C=N\Nc1ccc(S(=O)(=O)c2ccc(N/N=C/c3ccccc3OCC)cc2)cc1`, the growth is 102% (inactive).

Consider `Cn1cc(-c2noc(-c3cn(C)c4ncccc34)n2)c2cc(Cl)ccc21`, for which the growth was 80.2% (inactive).

Turning to `O=c1c(F)cn(Cc2ccccc2CCl)c(=O)n1Cc1ccccc1CCl`, the growth is -63.6% (active).

As to `C=CCNC(=S)NN`, the growth is 119% (inactive).

Consider `CC([C@H]1CCC2C3CCC4C[C@@H](NC=O)CC[C@]4(C)C3CC[C@@]21C)N(C)C` (stereo partly specified), for which the growth is -61.1% (active).

`Cc1ccc(Cc2cnc(NC(=O)c3ccc4noc(-c5ccccc5)c4c3)s2)cc1`: the growth is 97.7% (inactive).

Consider `C=C(C)[C@@H]1CCC[C@]2(C(=O)OC)CC[C@]3(C)[C@@H](CC[C@@H]4[C@@]5(C)CCCNC(C)(C)[C@@H]5CC[C@]43C)[C@@H]12`, for which the growth is 96.7% (inactive).

In the case of `Nc1ncn(C2OC(CO)C(O)C2O)c(=O)n1` (stereo unspecified), the growth is -44.6% (active).
